Bioassay records: PubChem BioAssay, several laboratories
RN4220 kill = growth inhibition of S. aureus RN4220, primary screen, OD600 | 16 h | inhibition, % (no concentration beside the values) | 330,000 tested, 0.33% active | AID 1259311, 2017; in the data active means inhibition above about 85%;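 further: plate controls were untreated cells for no effect and reference antibiotic for full effect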
ugtP null kill = growth inhibition of ugtP-null S. aureus, primary screen, RN4220 ugtP deletion, OD600; 16 h; growth inhibition, % (test concentration not listed); 330,000 tested, 0.54% active; AID 1259309, 2017; in the data active means growth inhibition above about 68%;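 further: plate controls were untreated wells for no effect and antibiotic for full effect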
PrPC surface inh = inhibitors of human cell surface prion protein PrPC, primary screen, cell-based, TR-FRET. AID 720596, 2013. inhibition, % at 13.8 µM. 370,000 tested, 0.43% active. TR-FRET read-out. Major prion protein (Homo sapiens), P04156; in the data active means inhibition above about 24%; further: 0% = median of the test wells and 100% = reference compound wells
PrP 5UTR inh = inhibition of PrP 5' UTR reporter expression; AID 488862, 2010; cell-based PrP 5' UTR mRNA reporter, plate reader; 340,000 tested, 0.35% active; inhibition, % (test concentration not listed); in the data active means inhibition above about 52%; further: 0 = median of the neutral control wells
CCHF vOTU inh-1 = CCHFV vOTU protease inhibitors, primary screen, biochemical, Pep-AMC substrate, fluorescence; Crimean-Congo hemorrhagic fever virus L polyprotein viral ovarian tumor (vOTU) protease …; inhibition, % at 11.5 µM; 370,000 tested, 0.55% active; AID 651958, 2012; further: 0% = vehicle wells with enzyme and 100% = no enzyme wells
PfHsp40 yeast = rescue of yeast from PfHsp40 toxicity, primary screen, S. cerevisiae, ATP luminescence; S. cerevisiae expressing PfHsp40, growth rescue; 340,000 tested, 0.68% active; AID 504582, 2011; growth rescue, % at 12.5 µM; in the data active means growth rescue above about 28%, passing the limit was not always enough;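 further: yeast W303a lacking pdr1 and pdr3 grown in galactose medium; growth measured after three days at 30 °C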
CCHF vOTU inh-2 = CCHFV vOTU protease inhibitors, confirmation, biochemical, Pep-AMC substrate, fluorescence | Recombinant CCHFV vOTU | shares compounds with CCHF vOTU inh-1 | inhibition, % at 11.5 µM | 1,900 tested, 17% active
* hit, by the source's call; ? = inconclusive; . = no result shown. The list is not random: actives were taken first. Their share in the collection is about 2.1%. Unless noted, no stated cut-off is given here; in the data, active means inhibition above about 30%; inactive means the rest.

SMILES	RN4220 kill	ugtP null kill	PrPC surface inh	PrP 5UTR inh	CCHF vOTU inh-1	PfHsp40 yeast	CCHF vOTU inh-2
Cc1sc2nc(SCc3nnc(-c4cccs4)o3)n(C3CCCC3)c(=O)c2c1C	0	11	-1	-7	31*	1	-2
CCOC(=O)c1c(NC(=O)/C=C/C(=O)O)sc(C)c1-c1ccc(C(C)(C)C)cc1	11	30	24	-20	45*	0	16
COc1ccc(Cn2c(O)c(/C=N/NC(=O)c3ccccc3O)c(=O)[nH]c2=O)cc1	2	-2	-1	-47	5	-1	.
COc1ccc(/C=C2\SC(=O)N(CCNC(=O)C3=COCCO3)C2=O)cc1	0	0	5	-110	36*	-1	-6
Cc1noc(NS(=O)(=O)c2ccc(NC(=O)c3oc4ccc(Cl)cc4c3C)cc2)c1C	12	-2	3	-28	35*	-1	20
COc1ccc(/C=N/NC(=O)c2nn(-c3ccc(Cl)cc3)c(=O)c3c(N)scc23)cc1	.	.	-20	-8	33*	1	39*
CC(C=NNC(=O)c1ccccc1F)c1ccccc1 (stereo not drawn)	4	5	.	.	.	.	.
COC(=O)C1=NN(c2ccccc2)C2(SC(=Cc3ccccc3)C(=O)N2c2ccccc2)S1 (stereo not drawn)	2	2	.	.	.	.	.
CCN1C(=O)C2C(c3ccc(-c4cccc(Cl)c4)cc3)N[C@@](CC(C)C)(C(=O)OC)C2C1=O (stereo partly drawn)	-4	20	.	.	.	.	.
C#CCNC(=O)C1=CC(c2ccc(C(F)(F)F)cc2)CC(OCCCCO)O1 (stereo not drawn)	9	3	.	.	.	.	.
CCNC(=O)N1CCN(c2ccc(N3CCN(C(=O)NCC)[C@@H](C)C3)c(C)c2)[C@H](C)C1	.	.	-7	.	35*	.	-12
Cc1cc(-n2nnc3ccccc32)nc2ccccc12	9	-11	-2	-21	-5	0	.
CC(=O)N(c1ccccc1C)c1ccccc1C	7	11	-5	-3	34*	0	-10
CC(C)(C)C1C=C(C(=O)O)OC(OCc2ccc(CO)cc2)C1 (stereo not drawn)	7	8	.	.	.	.	.
CCC(=O)N(C1=C(NC(C)C)C(=O)c2ccccc2C1=O)C(C)C	30	8	-30	-21	47*	-1	31*
COC(=O)Nc1ccc(S(=O)(=O)N2CCC(C(=O)N3CCC(C)CC3)CC2)cc1	6	5	8	-13	42*	0	-19
Cc1ccc2[nH]c3c(c2c1)CCc1cn[nH]c1-3	-2	-39	-4	-28	38*	?	-23
Cc1ccc(C(=O)Nc2nc(-c3ccccn3)cs2)o1	4	1	6	25	-3	1	.
C=CCOc1ccc2c(c1)C(=NO)c1cc(OCC=C)ccc1-2	15	81	-32	-26	-3	-1	.
CC(=O)OC1CC[C@@]2(C)C(=CCC3C4CCC(C(C)=O)[C@@]4(C)CCC32)C1 (stereo partly drawn)	1	22	.	.	.	.	.
COc1ccc(S(=O)(=O)Nc2cc(Sc3ncn[nH]3)c(O)c3ccccc23)cc1	.	.	57*	.	107*	.	99*
CCCCCCCCN1C(=O)[C@@H](CC(=O)NCc2ccccc2)C[C@@]2(C(=O)OC)C1=C[C@H](C(C)C)O[C@@H]2C1CC1	.	.	7	.	39*	.	12
CC(C)(C)c1ccc(C(=O)N2CCOC23CCCCC3)cc1	.	.	1	.	34*	.	-15
C=CCN1C=CC(=C/C=C(/C#N)C(=O)OCC)C=C1	1	-6	-54	-66	38*	-1	30*
CC1=C(C(=O)N2CCOCC2)CC(CC(=O)NCCCN(C)C)C(=O)N1Cc1ccc(F)cc1 (stereo not drawn)	.	.	-5	.	37*	.	-11
SMILES	RN4220 kill	ugtP null kill	PrPC surface inh	PrP 5UTR inh	CCHF vOTU inh-1	PfHsp40 yeast	CCHF vOTU inh-2
Cc1csc(NC(=O)c2cc3ccccc3o2)n1	-4	-18	-2	-38	12	0	.
C[C@@]12C(=O)N(Cc3ccccc3)CC(=O)N1C1c3cc(Cl)ccc3OCC1C2c1ccccc1 (stereo partly drawn)	-1	8	.	.	.	.	.
CC(=NOC(=O)c1c(-c2ccccc2Cl)noc1C)c1cnccn1	8	7	.	.	.	.	.
O=C(Cc1ccccc1)Nc1cc(Cl)ccc1Sc1ccccc1	-2	7	7	-9	30*	1	-13
CSc1ccc(C=CC(=O)c2ccc(NC(C)=O)cc2)cc1	8	-3	.	.	.	.	.
O=[N+]([O-])c1cc(S(=O)(=O)c2ccc(O)c([N+](=O)[O-])c2)ccc1O	3	7	-4	-9	43*	0	5
CCN(c1ccc(OC)cc1)S(=O)(=O)c1cc(-c2cc(C)no2)ccc1C(C)C	9	5	0	-4	16	1	.
Cc1cc(C(=O)OCC(=O)N2CCCC2)c2ccccc2n1	6	6	-2	.	-14	-2	.
CN(c1ccccc1)c1ccc(/C=C(/CCC(=O)O)c2nc3ccccc3s2)cc1[N+](=O)[O-]	10	-7	-12	-2	32*	1	26
O=C(Cc1ccccc1[N+](=O)[O-])NN=Cc1cccnc1	5	9	.	.	.	.	.
COc1ccccc1NC(=O)COC(=O)c1ccc([N+](=O)[O-])s1	0	-4	-31	-16	80*	0	100*
CCOC(=O)c1sc(NC(=O)Nc2ccccc2Cl)cc1C	-5	-10	14	-48	19	-1	.
O=C(CC1CC=CCC(NC(=O)OCC2c3ccccc3-c3ccccc32)C(=O)OC(c2ccccc2)CNC1=O)NC(CO)Cc1ccccc1 (stereo not drawn)	8	6	.	.	.	.	.
COc1ccc(CCn2c(C3CCCCC3)nc3c(c(=O)c4ccccc4n3C)c2=O)cc1	-3	-4	6	.	0	.	.
COc1cccc(C=NNc2snc(SC)c2C#N)c1	45	44	.	.	.	.	.
COc1cc(C=NNc2ccc(Cl)c(C(=O)O)c2)ccc1OC(=O)c1cccs1	8	8	.	.	.	.	.
Nc1c2c(=O)[nH]c(O)cc2nn1-c1ccccc1	0	8	-8	-30	63*	1	-11
CCN(C[C@H]1N[C@@](Cc2ccccc2)(C(=O)OC)[C@H]2C(=O)N(Cc3ccccc3)C(=O)[C@@H]12)S(=O)(=O)c1ccc(C(C)(C)C)cc1	4	3	-1	-10	0	0	.
O=C(N/N=C/c1c(O)n(CCc2ccccc2)c(=O)[nH]c1=O)c1ccccc1O	5	2	3	2	32*	15	-8
COC(=O)[C@]12C[C@H](CC(=O)NCc3cccc(C(F)(F)F)c3)C(=O)N(Cc3ccco3)C1=C[C@H](C(C)(C)C)O[C@@H]2C	.	.	11	.	32*	.	5
CCOC(=O)[C@]12Cc3cc4c(cc3C1N(Cc1ccccc1)C(=O)c1ccccc12)OCO4 (stereo partly drawn)	-3	-9	.	.	.	.	.
O=c1cc(O)c2ccccc2n1Cc1ccccc1	4	5	0	-19	9	1	.
Cn1c(SCC(=O)Nc2nc3ccccc3s2)nnc1-c1ccccc1	0	9	6	-33	6	-1	.
CCOC(=O)N1CCN(c2ccc(C(C)=O)cc2F)CC1C (stereo not drawn)	13	-6	12	-24	31*	0	-3
